# Compounds without any hit were thinned out: in the full panel of roughly 83,000, 20% have a hit.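 Each cell line was grown in a 96-well plate and treated with one concentration of compound for 48 hours. Values below 10 were considered active.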 Unmarked numbers belong to inactive results. Activity calls are given as the source filed them.
# Columns and labels:
# Assay in all cases: NCI-60 one-dose screen, 48 h (100 = growth as untreated, 0 = no growth, -100 = all killed)
# Conditions in all cases: 10 µM unless noted
# [1] = tested on: SK-MEL-2 melanoma
# [2] = tested on: EKVX NSCLC
# [3] = tested on: SN12C renal
# [4] = tested on: UO-31 renal
# [5] = tested on: TK-10 renal
# [6] = tested on: ACHN renal
# [7] = tested on: CAKI-1 renal
# [8] = tested on: A498 renal
# [9] = tested on: CCRF-CEM leukemia
# [10] = tested on: MOLT-4 leukemia
Compound,growth [1],growth [2],growth [3],growth [4],growth [5],growth [6],growth [7],growth [8],growth [9],growth [10]
COCCn1cc(-c2nc(-c3cc4cccnc4[nH]3)cs2)c2cc(OC)ccc21,37.8%,16.9%,48.5%,10.9%,-4.75% (active),22.4%,34.4%,-0.329% (active),12.4%,26.6%
COc1cc(NS(=O)(=O)c2ccc(-c3cnc(C4CC4)o3)cc2)ccc1F,54.2%,33%,41.1%,37.1%,43.8%,37.3%,35.4%,-6.34% (active),19.5%,31.9%
CCN(CC)CCn1c2ccc(OC)cc2c2sc3cc(OC)ccc3c(=O)c21,63.5%,41.3%,24.6%,8.29% (active),49.2%,-38.8% (active),48.3%,15.6%,15%,3.81% (active)
O=C1/C(=C\c2ccc3nccnc3c2)SC(=S)N1CCc1ccc(O)cc1,97.1%,100%,86.9%,49.7%,67.8%,94%,78.9%,83.1%,79%,106%
CCc1ncnc2c1ccn2C(C)c1ccc(OC)c(F)c1 (stereo not given),34.3%,51.9%,67%,60.1%,58.8%,75.4%,40.5%,46.3%,42.4%,32.7%
O=C(/C=C/c1ccco1)Nc1ncc(Cc2cccc(C(F)(F)F)c2)s1,23.4%,25%,20.9%,11.8%,33.6%,11.7%,20.5%,-6.36% (active),14.5%,14%
CS(=O)(=O)Nc1cc(-c2ccc3ncnc(Nc4ccc5c(cnn5Cc5ccc(F)cc5)c4)c3c2)cnc1Cl,3.86% (active),62.5%,35.6%,46.5%,38.3%,70.6%,25.7%,-23.2% (active),31.2%,21.2%
COc1ccc(OC)c(/C=N/Nc2ncnc3c2c(C)nn3C)c1,105%,94.8%,91.4%,82.9%,105%,105%,98.7%,64.4%,103%,93.9%
N#Cc1c(-c2ccc(Cl)cc2)nc(NN2C(=O)c3ccccc3C2=O)nc1N1CCOCC1,110%,103%,99.9%,84.4%,100%,104%,90.4%,94.7%,103%,97.8%
Cn1cc(-c2csc(-c3c[nH]c4ccc(Br)cc34)n2)c2ccnc(Cl)c21,85.4%,69.1%,67.5%,48.8%,56.3%,39.2%,66.5%,51.6%,39.5%,56.4%
CCC(=O)Oc1ccc(-c2ccccc2)cc1Br,110%,102%,104%,102%,101%,113%,98.7%,63.5%,102%,111%
C=C(C)[C@@H]1CC[C@]2(C(=O)O)CC[C@]3(C)[C@H](CC[C@@H]4[C@@]5(C)CCC(NC(=O)c6cccc(OC(C)=O)c6OC(C)=O)C(C)(C)[C@@H]5CC[C@]43C)[C@@H]12 (stereo not given in full),14.9%,2.51% (active),12.5%,-39% (active),19.7%,3.98% (active),3.74% (active),-21.9% (active),10.4%,8.43% (active)
CC(O)(c1ccccc1)C(c1ccccc1)C1CCCCN1 (stereo not given),117%,104%,93.1%,93.5%,102%,107%,102%,106%,101%,99.7%
COC12C=C/C(=C(/C(=O)OCc3ccncn3)C(=O)CCCCCCCCC3(OC)C=C/C(=C(/C(=O)OCc4ccncn4)C(=O)CCCCCCCC1)O3)O2,11.6%,-15.5% (active),-10.7% (active),-50.7% (active),9.83% (active),-74.8% (active),-28.4% (active),-86.3% (active),-15.2% (active),-7.71% (active)
COC(=O)c1c(C)c2n(c1C)C(=O)C(c1ccccc1)=C2,77.7%,10.2%,78.7%,57.9%,143%,74%,33.1%,84.2%,92.8%,66.8%
COc1ccc(/C=C(\C#N)n2nnc3cc(Cl)ccc32)cc1,26.1%,11.4%,11.7%,25.9%,25.6%,14.6%,32.7%,-23.5% (active),12.4%,14.2%
CCN1C(=S)N(c2ccccc2)C2C1NN=c1s/c(=C3\C(=O)N(C(C)C)c4ccccc43)c(=O)n12 (stereo not given),107%,101%,55.1%,80.5%,86.6%,80%,76.2%,97.5%,93.1%,91.1%
CCCCCN1C(=O)/C(=c2\sc3n(c2=O)C2C(NN=3)N(CC)C(=O)N2CC)c2ccccc21 (stereo not given),21.3%,26.3%,-50.5% (active),-40.8% (active),19.9%,2.83% (active),7.55% (active),-27.8% (active),-15.6% (active),4.79% (active)
CC1=NC2=Nn3c(c4cnn(-c5ccccc5)c4n/c3=N\N)NN2C(c2ccccc2)=C1,101%,80.7%,-63.4% (active),70.3%,109%,85.8%,76.5%,91%,101%,103%
O=C(CN1C(=O)S/C(=C\c2ccccc2)C1=O)Nc1ncc(Cc2ccccc2Cl)s1,102%,108%,102%,75.1%,103%,92%,78.2%,112%,97.7%,85.9%
N#Cc1ccc(O)c(C2=NCC(c3ccccc3)O2)c1 (stereo not given),50.6%,37.1%,41.7%,20.1%,52.2%,40.5%,8.26% (active),63.5%,28.1%,18.7%
CCOC(=O)[C@@H]1CSC(CC)=C(C(=O)O)N1,111%,105%,98.4%,85.1%,110%,97.6%,97.1%,108%,-12.6% (active),-5.82% (active)
CC1(C)COB(OCC(C)(C)COB2OCC(C)(C)CO2)OC1,113%,104%,104%,87.7%,102%,108%,102%,100%,101%,108%
Cn1cc(-c2ccc3nc(-c4ccc(CC(=O)ONc5cc(C(C)(C)C)on5)cc4)cnc3c2)cn1,13%,39.2%,26.1%,20.9%,21.3%,13.4%,6.91% (active),15.6%,38.8%,11.6%
CCOC(=O)c1cc(C(=O)c2cc(OC)c(OC)c(OC)c2)n2ncccc12,57.7%,37.6%,53.6%,39.8%,54%,51.6%,38.1%,-5.24% (active),11%,18.5%

# — PubChem BioAssay (NCI)
